According to PubChem BioAssay AID1813 (Broad Institute, 2009):
Several values for one entry are separate records, joined by “and”; a condition that tells them apart may be missing. Equal entries are not always repeated. Out of some 300,000 compounds screened, about 2,500 (0.83%) were called active. Cut-off read from the data, not from the text of the source: active = inhibition above about 60%; inconclusive = no clear call, values can overlap the other calls; inactive = below that. The list comes from a sample in which actives are over-represented; it also holds similar structures and randomly drawn compounds.

assay: 5' untranslated region of α-synuclein, MLPCN primary screen (AID 1813); details: alpha-synuclein 5'UTR reporter, inhibitor activity; active compounds read high; tested at 7.5 µM;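 note: H4 neuroglioblastoma cells stably carrying SNCA 5'UTR luciferase fusion; 0% = DMSO wells and 100% = positive control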

Row | Structure (SMILES) | inhibition
1 | Cn1c(Cc2cccs2)nnc1SCC(=O)Nc1ccccc1 | 11% (inactive)
2 | CC(C)c1ccc(Cc2nnc(NCCCO)[nH]c2=O)cc1 | -13.1% (inactive)
3 | COc1cc(SC)ccc1C(=O)Nc1nc(C)cs1 | 96.2% (active)
4 | Cc1ccc(C2CC(=O)NC(SCC(=O)OCc3ccccc3)=C2C#N)o1 (stereo not given) | -11.5% (inactive)
5 | Oc1c(CN2CCN(c3ccc(F)cc3)CC2)cc(Cl)c2cccnc12 | 69.6% (active)
6 | O=C(COC(=O)c1ccc(NS(=O)(=O)c2cccs2)cc1O)Nc1ccc(F)cc1 | 7.94% (inactive)
7 | Cc1cccc2cc3c(N)c(C(=O)N4CCCc5ccccc54)sc3nc12 | 85.2% (active)
8 | OCCCNc1nc(-c2ccccc2)c2cc(Cl)ccc2n1 | 30.4% (inactive)
9 | COc1ccc(C(C)=O)cc1COc1ccc(Cl)c(C)c1 | 50.7% (inactive)
10 | CCN(C(=O)c1cc([N+](=O)[O-])ccc1NCc1cccnc1)c1ccccc1 | 14.1% (inactive)
11 | COc1ccc2c(c1)CCc1cn3ncc(C#N)c3nc1-2 | 68.1% (active)
12 | CCCc1cc(=O)[nH]c(SCC(=O)OCc2ccccc2)n1 | 13.7% (inactive)
13 | CCCCCc1ccc(-c2ccc(C(=O)O)cc2)nc1 | -19.1% (inactive)
14 | COc1cccc(/C=N/Nc2ncc(C(F)(F)F)cc2Cl)c1O | 76.7% (active)
15 | Cc1ccc2c(c1)NCC(C(=O)NC1CCC(C)CC1)O2 (stereo not given) | -67.9% (inactive)
16 | COc1ccc(S(=O)(=O)Nc2ccc3c(c2)OCO3)cc1Cl | -17.5% (inactive)
17 | CCOc1cc(N2CCOCC2)c(OCC)cc1NC(=O)c1cc(C)nc2ccccc12 | 7.38% (inactive)
18 | O=[N+]([O-])c1ccc2[nH]c3c(c2c1)CCCC3O (stereo not given) | 10.7% (inactive)
19 | O=C(NCC(=O)N(c1ccccc1)C(C(=O)NCC1CCCO1)c1ccccc1)c1cccs1 (stereo not given) | 15.4% (inactive)
20 | COc1ccc2sc(N(CCCN(C)C)C(=O)c3ccc(S(=O)(=O)N(C)C4CCCCC4)cc3)nc2c1 | -20% (inactive)
21 | CC1CCCN(S(=O)(=O)c2ccc(C(=O)Nc3nnc(-c4ccncc4)o3)cc2)C1 (stereo not given) | -13.6% (inactive)
22 | O=C(CN1C(=O)c2ccccc2S1(=O)=O)N1CCc2ccccc21 | 93.5% (active)
23 | O=C(CNCc1ccc(F)cc1)Nc1ccccc1-c1ccccc1 | 16.3% (inactive)
24 | COC(=O)C1=C(C)N(c2ccc(C)cc2)/C(=C/c2ccc(O)cc2)C1=O | -12.4% (inactive)

Row | Structure (SMILES) | inhibition
25 | CN1C(=O)/C(=C/c2ccc(C(=O)NC3CCCC3)cc2)Oc2ccccc21 | -48% (inactive)
26 | CCOC(=O)C1=C(c2ccc(OC)cc2)C(=O)c2ccccc2C1=O | -17.2% (inactive)
27 | S=c1[nH]c(-c2cccs2)cn1-c1ccccc1 | -60.3% (inactive)
28 | CN(C(=O)c1cc2c(=O)n3ccccc3nc2s1)C1CCCCC1 | -42.4% (inactive)
29 | O=C(COC(=O)Cn1[nH]c(=O)c2ccccc2c1=O)Nc1c(Cl)cccc1C(F)(F)F | 4.65% (inactive)
30 | C=CCc1cccc2cc(C(=O)Nc3ccc(NC(C)=O)cc3)c(=O)oc12 | -30.5% (inactive)
31 | Cc1ccc(C(=O)O)cc1NC(=O)c1ccc(Cn2nc(C)c(Cl)c2C)o1 | -17.2% (inactive)
32 | CCOC(=O)N1CCN(S(=O)(=O)c2ccc(C(=O)Nc3ccc(F)cc3F)cc2)CC1 | 69.5% (active)
33 | Cc1ccc(/C=C2\SC(=S)N(CCC(=O)Nc3ccc(O)cc3)C2=O)cc1 | 0.184% (inactive)
34 | CCC1=C(OC(=O)N(CC)CC)N2C(=O)OC(=NCCc3c[nH]c4ccccc34)[C@]2(C)[C@H]2C1=CC[C@H]1C(=O)N(CC)C(=O)[C@H]12 | -3.3% (inactive)
35 | CCOc1ccc2nc(NC(=O)c3cc([N+](=O)[O-])ccc3N3CCOCC3)sc2c1 | 1.05% (inactive)
36 | O=C(NCc1ccccc1)c1onc(CSc2nc3ccccc3[nH]2)c1C(=O)NCc1ccccc1 | 21.2% (inactive)
37 | Brc1ccc2nc(N3CCCC3)sc2c1 | -105% (inactive)
38 | CCn1c(CNC(=O)c2cc(OC)c(OC)c(OC)c2)cc2cc(C)ccc21 | -1.14% (inactive)
39 | C/C=C/c1ccc(OCC(=O)OCC(=O)Nc2c(C)nn(-c3ccccc3)c2C)c(OC)c1 | 3.02% (inactive)
40 | CCOc1ccc(C2C(C(=O)NC)=C(C)Nc3nc4ccccc4n32)cc1OC (stereo not given) | 10.1% (inactive)
41 | CCOc1cc(/C=N/NC(=O)CN2CCCCC2)ccc1O | 1.96% (inactive)
42 | COc1ccc(CCNC(=O)c2c(C)nn(-c3ccccc3)c2Cl)cc1 | 14.8% (inactive)
43 | O=c1oc2ccccc2cc1-c1cn(-c2ccccc2)c(=S)[nH]1 | 119% (active)
44 | Cc1c(Cl)c([N+](=O)[O-])nn1CCCC(=O)Nc1cc(Cl)ccc1Cl | 12.6% (inactive)
45 | O=C(Oc1cccc(N2C(=O)C3C4c5ccccc5C(c5ccccc54)C3C2=O)c1)c1ccco1 (stereo not given) | 2.5% (inactive)
46 | Cc1onc(-c2ccccc2Cl)c1C(=O)N(Cc1ccc(N(C)C)cc1)C(C)C | 73.1% (active)
47 | CC(C)(C)C(=O)Nc1ccc(C(=O)N/N=C/c2ccccc2OC(=O)c2ccc(Cl)cc2Cl)cc1 | 65.2% (active)
48 | O=C(c1ccc(Cl)cc1)N1N=C(c2ccccn2)CC1(O)C(F)(F)F (stereo not given) | 68.6% (active)

Row | Structure (SMILES) | inhibition
49 | O=C(COC(=O)c1ccc(Cl)nc1)NCc1ccc2c(c1)OCO2 | 17.3% (inactive)
50 | O=C(Cc1ccc(-n2c(=O)c3sccc3n(Cc3ccc(F)cc3)c2=O)cc1)NCc1ccco1 | 11.3% (inactive)
51 | O=C(Nc1ccc(NC(=O)c2ccccc2F)cc1)c1ccccc1F | -42.3% (inactive)
52 | O=C(O)C1CCN(C(=O)c2cc(F)cc3c2OCOC3)CC1 | 19.4% (inactive)
53 | O=C(OCC(=O)c1cccs1)C1=COCCO1 | -103% (inactive)
54 | CNC[C@H](CC1CCCCC1)NC[C@H](NCCC1CCCC1)[C@H](C)O | -34.1% (inactive)
55 | COc1ccc(N2CCN(C(=O)[C@@H](NC(=O)c3cc(OC)cc(OC)c3)C(C)C)CC2)cc1 | 5.14% (inactive)
56 | C=CCNC(=O)/C=C/c1ccc(C(C)C)cc1 | -129% (inactive)
57 | CC1(C)OC(=O)N2CCc3ccccc3C21C (stereo not given) | -10.7% (inactive)
58 | Nc1nonc1-n1nnc(C(=O)N/N=C/c2c[nH]c3ccccc23)c1-c1ccccc1 | 1.28% (inactive)
59 | O=C(N/N=C/c1ccc(OC(=O)c2ccccc2Cl)cc1)c1ccc(O)cc1 | -1.64% (inactive)
60 | CN(C)c1ccc(/C=N\S(=O)(=O)c2ccccc2)cc1 | -6.91% (inactive)
61 | CC(Oc1ccccc1)C(=O)NN1Cc2ccccc2C1=N (stereo not given) | -12.4% (inactive)
62 | CN1CN(C)c2ccc([N+](=O)[O-])c3cccc1c23 | 35.2% (inactive)
63 | CCc1ccc2c(c1)C1(NN=C(c3ccccc3)S1)C(=O)N2 (stereo not given) | 71.7% (active)
64 | CCCCN(C(=O)c1ccc(C)o1)c1c(N)n(CCCC)c(=O)[nH]c1=O | 11.8% (inactive)
65 | Oc1cccc(/C=N/Nc2ccc(Cl)nn2)c1O | -6.82% (inactive)
66 | O=C(CN1CCOCC1)Nc1cccc([N+](=O)[O-])c1 | 1.99% (inactive)
67 | CC(C)(C)c1ccc(OC2=CS(=O)(=O)c3ccccc32)cc1 | -110% (inactive)
68 | C/C(=N\Nc1nc2ccccc2[nH]1)c1cccs1 | -116% (inactive)
69 | CCCN(CC(=O)Nc1ccc(OC)c(OC)c1)CC(=O)Nc1ccc(F)c(F)c1F | 3.66% (inactive)
70 | COc1ccc(-c2cc(=O)oc3cc(OCC(=O)N[C@@H](Cc4c[nH]c5ccccc45)C(=O)O)ccc23)cc1 | 9.25% (inactive)
71 | CCOc1ccc2nc(N(CCCN(C)C)C(=O)c3ccc(C(=O)c4ccccc4)cc3)sc2c1 | 90.2% (active)
72 | COc1ccccc1NC(=O)C1=C(C)Nc2nc3ccccc3n2C1c1cccs1 (stereo not given) | 106% (active)

Row | Structure (SMILES) | inhibition
73 | COc1ccc(Cc2nnc(NC(=O)c3ccc(OC)cc3OC)s2)cc1 | -62.4% (inactive)
74 | C=CCOc1ccc(/C=C/C(=O)OCC(=O)NC(C)c2ccc(F)cc2)cc1 (stereo not given) | 5.96% (inactive)
75 | Oc1ccc(Br)cc1/C=N/Nc1ccccn1 | 66.4% (active)
76 | COc1ccc(CC(=O)NC(C)CCc2ccccc2)cc1 (stereo not given) | 1.27% (inactive)
77 | CSc1ncc(Sc2ccccc2)c(C(=O)O)n1 | 9.17% (inactive)
78 | Cn1c(N)c(C(=O)COC(=O)c2ccccc2NCc2ccco2)c(=O)n(C)c1=O | 6.96% (inactive)
79 | CCOc1ccccc1NC(=O)Cn1nnc(C(=O)NCc2cccs2)c1N | 84.9% (active)
80 | Cc1cc(OCc2ccc(C(=O)Nc3ccc(C(=O)O)cc3)o2)ccc1Cl | 32.2% (inactive)
81 | Nc1nonc1-c1nc2ccccc2n1Cc1ccc(F)cc1 | 49% (inactive)
82 | CCOc1cccc(/C=C/c2ccc3ccccc3n2)c1OC(C)=O | 49.2% (inactive)
83 | COc1ccc(C(=O)NCC2CCCN2S(=O)(=O)c2cccs2)cc1OC (stereo not given) | 19.5% (inactive)
84 | Oc1ccc2ccccc2c1N=Nc1nccs1 | 87.4% (active)
85 | Cc1c(C(=O)N2CCCc3ccccc32)oc2ccccc12 | -96.2% (inactive)
86 | CCOC(=O)C1=C(C)Nc2nc3ccccc3n2C1c1cccs1 (stereo not given) | 31.1% (inactive)
87 | Cc1ccc2nc(-c3ccc(Br)cc3)cn2c1 | 63.2% (active)
88 | O=C(Cn1c[n+](CC(=O)c2ccc([N+](=O)[O-])cc2)cn1)c1ccc([N+](=O)[O-])cc1 | 1.61% (inactive) and -7.59% (inactive)
89 | CCOC(=O)N1CCN(S(=O)(=O)c2ccc(Br)cc2)CC1 | -14.3% (inactive)
90 | COc1ccc(NS(=O)(=O)c2cc3c(cc2C)N(C(C)=O)CCO3)cc1 | 11.8% (inactive)
91 | Cc1cc(OC(=O)c2ccc(OC(C)C)cc2)c([N+](=O)[O-])c(=O)[nH]1 | -3.29% (inactive)
92 | CC(C)C(NS(=O)(=O)c1cccs1)C(=O)Nc1nc(C(C)(C)C)cs1 (stereo not given) | 24.5% (inactive)
93 | CCCC1=Nc2cc(C(=O)NCCN3CCCC3)ccc2Sc2ccccc21 | -14.6% (inactive)
94 | Fc1ccc(-n2c(Cc3ccccc3)nnc2SCc2nc(-c3ccc(Cl)cc3)no2)cc1 | -3.62% (inactive)
95 | COc1cc2c(cc1OC)C(c1ccncc1)CC(=O)N2 (stereo not given) | 21.6% (inactive)
